Several values for one entry are separate records, joined by “and”; a condition that tells them apart may be missing. Equal values may be shown once. The whole screen tested about 5,500 compounds, of which about 2,000 (36%) were called active. Inconclusive results (about 18%) are left out. No stated cut-off is given here; in the data, active means normalized growth mostly below about 0.91 (no sharp cut-off); inconclusive means no clear call, values can overlap the other calls; inactive means mostly above about 0.92. The list shows a part of the results. More than one record can exist for a structure, and the calls need not agree.
Experiment: chemical genetic growth profiling, strain panel (AID 1159580);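 further: tested at 20 µM; growth read once vehicle control cultures reached saturation at 30 °C; 1 = growth at the plate median or of vehicle wells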
Conditions: growth OD
[1] = S. cerevisiae deletion strains, locus YAL013W, strain DEP1, stronger effect = lower value
[2] = S. cerevisiae deletion strains, locus YAL040C, strain CLN3, stronger effect = lower value
[3] = S. cerevisiae deletion strains, locus YDR363W, strain ESC2, stronger effect = lower value
[4] = S. cerevisiae deletion strains, locus YER002W, strain NOP16, stronger effect = lower value
[5] = S. cerevisiae deletion strains, locus YJR075W, strain HOC1, stronger effect = lower value
[6] = S. cerevisiae deletion strains, locus YMR307W, strain GAS1, stronger effect = lower value
[7] = S. cerevisiae deletion strains, locus YNL153C, strain GIM3, stronger effect = lower value
[8] = S. cerevisiae deletion strains, locus YNL175C, strain NOP13, stronger effect = lower value
[9] = S. cerevisiae deletion strains, locus YNL197C, strain WHI3, stronger effect = lower value
[10] = S. cerevisiae deletion strains, locus YNL224C, strain SQS1, stronger effect = lower value
[11] = S. cerevisiae deletion strains, locus YOR083W, strain WHI5 (second series), stronger effect = lower value
[12] = S. cerevisiae deletion strains, locus YPL055C, strain LGE1, stronger effect = lower value

In the case of `CN1CCN(C2Cc3ccccc3Sc3ccc(Cl)cc32)CC1` (centres undefined), the normalized growth [1] was 0.883 (active), the normalized growth [2] was 1 (inactive) and the normalized growth [3] was 0.897 (inactive). For the same compound, the normalized growth [4] was 1.04 (inactive), the normalized growth [5] was 0.881 (active) and the normalized growth [6] was 1.01 (inactive). The normalized growth [7] was 0.587 (active), the normalized growth [8] was 0.915 (inactive) and the normalized growth [9] was 0.989 (inactive). The normalized growth [10] was 1.01 (inactive), the normalized growth [11] was 0.668 (active) and the normalized growth [12] was 0.923 (inactive).

For `CSc1ccc2c(c1)C(N1CCN(C)CC1)Cc1ccccc1S2` (centres undefined), the normalized growth [1] was 0.916 (inactive), the normalized growth [2] was 1 (inactive) and the normalized growth (S. cerevisiae deletion strains, locus YBR021W, strain FUR4, stronger effect = lower value) was 0.364 (active). For the same compound, the normalized growth (S. cerevisiae deletion strains, locus YBR229C, strain ROT2, stronger effect = lower value) was 1.01 (inactive), the normalized growth (S. cerevisiae deletion strains, locus YCL029C, strain bik1, stronger effect = lower value) was 0.987 (inactive) and the normalized growth (S. cerevisiae deletion strains, locus YCL061C, strain MRC1 (second series), stronger effect = lower value) was 0.532 (active). The normalized growth (S. cerevisiae deletion strains, locus YDL035C, strain GPR1, stronger effect = lower value) was 0.755 (active), the normalized growth (S. cerevisiae deletion strains, locus YDL074C, strain BRE1, stronger effect = lower value) was 0.584 (active) and the normalized growth (S. cerevisiae deletion strains, locus YDL101C, strain DUN1, stronger effect = lower value) was 0.537 (active). For the same compound, the normalized growth (S. cerevisiae deletion strains, locus YDL134C, strain PPH21, stronger effect = lower value) was 0.631 (active), the normalized growth (S. cerevisiae deletion strains, locus YDL185W, strain tfp1, stronger effect = lower value) was 1.01 (inactive) and the normalized growth (S. cerevisiae deletion strains, locus YDL192W, strain arf1, stronger effect = lower value) was 0.102 (active). The normalized growth (S. cerevisiae deletion strains, locus YDR101C, strain arx1, stronger effect = lower value) was 0.929 (inactive), the normalized growth (S. cerevisiae deletion strains, locus YDR150W, strain NUM1, stronger effect = lower value) was 1 (inactive) and the normalized growth (S. cerevisiae deletion strains, locus YDR162C, strain NBP2, stronger effect = lower value) was 0.139 (active). The normalized growth (S. cerevisiae deletion strains, locus YDR318W, strain mcm21, stronger effect = lower value) was 0.807 (active), the normalized growth [3] was 0.889 (inactive) and the normalized growth (S. cerevisiae deletion strains, locus YDR388W, stronger effect = lower value) was 0.659 (active). The normalized growth (S. cerevisiae deletion strains, locus YDR502C, strain sam2, stronger effect = lower value) was 0.859 (active), the normalized growth (S. cerevisiae deletion strains, locus YEL061C, strain CIN8, stronger effect = lower value) was 0.975 (inactive) and the normalized growth [4] was 1.07 (inactive). For the same compound, the normalized growth (S. cerevisiae deletion strains, locus YER110C, stronger effect = lower value) was 0.976 (inactive), the normalized growth (S. cerevisiae deletion strains, locus YER155C, strain BEM2, stronger effect = lower value) was 1.02 (inactive) and the normalized growth (S. cerevisiae deletion strains, locus YER167W, strain BCK2, stronger effect = lower value) was 0.937 (inactive). The normalized growth (S. cerevisiae deletion strains, locus YGL078C, strain dbp3, stronger effect = lower value) was 0.991 (inactive), the normalized growth (S. cerevisiae deletion strains, locus YGL086W, strain mad1, stronger effect = lower value) was 0.741 (active) and the normalized growth (S. cerevisiae deletion strains, locus YGL248W, strain PDE1, stronger effect = lower value) was 0.712 (active). The normalized growth (S. cerevisiae deletion strains, locus YGR078C, strain PAC10, stronger effect = lower value) was 0.833 (active), the normalized growth (S. cerevisiae deletion strains, locus YGR135W, strain pre9, stronger effect = lower value) was 0.753 (active) and the normalized growth (S. cerevisiae deletion strains, locus YGR229C, strain SMI1, stronger effect = lower value) was 0.142 (active). The normalized growth (S. cerevisiae deletion strains, locus YGR252W, strain gcn5, stronger effect = lower value) was 0.254 (active), the normalized growth (S. cerevisiae deletion strains, locus YHR030C, strain SLT2, stronger effect = lower value) was 0.655 (active) and the normalized growth (S. cerevisiae deletion strains, locus YHR079C, strain IRE1 (second series), stronger effect = lower value) was 0.911 (active). For the same compound, the normalized growth (S. cerevisiae deletion strains, locus YHR094C, strain hxt1, stronger effect = lower value) was 0.993 (inactive), the normalized growth (S. cerevisiae deletion strains, locus YHR129C, strain ARP1, stronger effect = lower value) was 0.99 (inactive) and the normalized growth (S. cerevisiae deletion strains, locus YHR200W, strain rpn10, stronger effect = lower value) was 0.959 (inactive). The normalized growth (S. cerevisiae deletion strains, locus YIL066C, strain RNR3, stronger effect = lower value) was 0.759 (active), the normalized growth (S. cerevisiae deletion strains, locus YIL073C, strain SPO22, stronger effect = lower value) was 0.437 (active) and the normalized growth (S. cerevisiae deletion strains, locus YIL125W, strain kgd1, stronger effect = lower value) was 0.977 (inactive). For the same compound, the normalized growth (S. cerevisiae deletion strains, locus YIR030C, strain dcg1, stronger effect = lower value) was 0.958 (inactive), the normalized growth (S. cerevisiae deletion strains, locus YJL095W, strain BCK1, stronger effect = lower value) was 0.537 (active) and the normalized growth (S. cerevisiae deletion strains, locus YJL134W, strain LCB3, stronger effect = lower value) was 1.01 (inactive). The normalized growth (S. cerevisiae deletion strains, locus YJL168C, strain set2, stronger effect = lower value) was 0.947 (inactive), the normalized growth (S. cerevisiae deletion strains, locus YJL187C, strain SWE1 (second series), stronger effect = lower value) was 0.658 (active) and the normalized growth (S. cerevisiae deletion strains, locus YJR043C, strain POL32, stronger effect = lower value) was 0.92 (inactive). The normalized growth [5] was 0.834 (active), the normalized growth (S. cerevisiae deletion strains, locus YKL009W, strain mrt4, stronger effect = lower value) was 0.962 (inactive) and the normalized growth (S. cerevisiae deletion strains, locus YKL068W, stronger effect = lower value) was 0.999 (inactive). The normalized growth (S. cerevisiae deletion strains, locus YKL085W, strain MDH1 (second series), stronger effect = lower value) was 0.987 (inactive), the normalized growth (S. cerevisiae deletion strains, locus YKL085W, strain MDH1, stronger effect = lower value) was 0.987 (inactive) and the normalized growth (S. cerevisiae deletion strains, locus YKL190W, strain CNB1, stronger effect = lower value) was 0.657 (active). The normalized growth (S. cerevisiae deletion strains, locus YKR001C, strain vps1, stronger effect = lower value) was 0.0823 (active), the normalized growth (S. cerevisiae deletion strains, locus YLR039C, strain RIC1, stronger effect = lower value) was 1.54 [resistant] (active) and the normalized growth (S. cerevisiae deletion strains, locus YLR058C, strain SHM2, stronger effect = lower value) was 0.77 (active). For the same compound, the normalized growth (S. cerevisiae deletion strains, locus YLR102C, strain apc9, stronger effect = lower value) was 0.987 (inactive), the normalized growth (S. cerevisiae deletion strains, locus YLR262C, strain YPT6, stronger effect = lower value) was 1.56 [resistant] (active) and the normalized growth (S. cerevisiae deletion strains, locus YLR268W, strain sec22, stronger effect = lower value) was 0.901 (inactive). The normalized growth (S. cerevisiae deletion strains, locus YLR330W, strain CHS5, stronger effect = lower value) was 0.994 (inactive), the normalized growth (S. cerevisiae deletion strains, locus YLR342W, strain FKS1 (second series), stronger effect = lower value) was 0.2 (active) and the normalized growth (S. cerevisiae deletion strains, locus YLR418C, strain cdc73, stronger effect = lower value) was 0.575 (active). For the same compound, the normalized growth (S. cerevisiae deletion strains, locus YML032C, strain rad52, stronger effect = lower value) was 0.894 (active), the normalized growth (S. cerevisiae deletion strains, locus YML124C, strain tub3, stronger effect = lower value) was 0.995 (inactive) and the normalized growth (S. cerevisiae deletion strains, locus YMR078C, strain ctf18, stronger effect = lower value) was 0.993 (inactive). For the same compound, the normalized growth (S. cerevisiae deletion strains, locus YMR223W, strain ubp8, stronger effect = lower value) was 0.779 (active), the normalized growth (S. cerevisiae deletion strains, locus YMR263W, strain SAP30, stronger effect = lower value) was 0.917 (inactive) and the normalized growth [6] was 0.514 (active) and 0.999 (inactive). The normalized growth (S. cerevisiae deletion strains, locus YNL067W, strain RPL9B, stronger effect = lower value) was 0.914 (inactive), the normalized growth (S. cerevisiae deletion strains, locus YNL128W, strain TEP1, stronger effect = lower value) was 0.771 (active) and 1.09 (inactive) and the normalized growth [7] was 0.747 (active). The normalized growth [8] was 1.02 (inactive), the normalized growth [9] was 1.06 (inactive) and the normalized growth [10] was 1.01 (inactive). For the same compound, the normalized growth (S. cerevisiae deletion strains, locus YNL233W, strain BNI4, stronger effect = lower value) was 0.696 (active), the normalized growth (S. cerevisiae deletion strains, locus YNL250W, strain rad50, stronger effect = lower value) was 1.01 (inactive) and the normalized growth (S. cerevisiae deletion strains, locus YNL271C, strain bni1, stronger effect = lower value) was 0.977 (inactive). The normalized growth (S. cerevisiae deletion strains, locus YNL298W, strain CLA4, stronger effect = lower value) was 0.979 (inactive), the normalized growth (S. cerevisiae deletion strains, locus YNL307C, strain MCK1, stronger effect = lower value) was 0.791 (active) and the normalized growth (S. cerevisiae deletion strains, locus YNL322C, strain KRE1, stronger effect = lower value) was 0.773 (active). For the same compound, the normalized growth (S. cerevisiae deletion strains, locus YNR052C, strain pop2, stronger effect = lower value) was 0.705 (active), the normalized growth (S. cerevisiae deletion strains, locus YOL006C, strain TOP1, stronger effect = lower value) was 0.413 (active) and the normalized growth (S. cerevisiae deletion strains, locus YOL012C, strain htz1) was 0.27 (inactive). For the same compound, the normalized growth (S. cerevisiae deletion strains, locus YOL147C, strain pex11, stronger effect = lower value) was 0.944 (inactive), the normalized growth (S. cerevisiae deletion strains, locus YOR061W, strain CKA2, stronger effect = lower value) was 0.122 (active) and the normalized growth (S. cerevisiae deletion strains, locus YOR069W, strain VPS5, stronger effect = lower value) was 1 (inactive). The normalized growth [11] was 0.745 (active), the normalized growth (S. cerevisiae deletion strains, locus YOR136W, strain idh2, stronger effect = lower value) was 0.938 (inactive) and the normalized growth (S. cerevisiae deletion strains, locus YOR144C, strain elg1, stronger effect = lower value) was 1.01 (inactive). The normalized growth (S. cerevisiae deletion strains, locus YOR184W, strain ser1, stronger effect = lower value) was 0.82 (active), the normalized growth (S. cerevisiae deletion strains, locus YOR316C, strain cot1, stronger effect = lower value) was 0.986 (inactive) and the normalized growth [12] was 0.596 (active) and 0.806 (active). For the same compound, the normalized growth (S. cerevisiae deletion strains, locus YPL241C, strain CIN2, stronger effect = lower value) was 0.996 (inactive), the normalized growth (S. cerevisiae deletion strains, locus YPR119W, strain clb2, stronger effect = lower value) was 0.988 (inactive) and the normalized growth (S. cerevisiae deletion strains, locus YPR141C, strain kar3, stronger effect = lower value) was 0.998 (inactive). For the same compound, the normalized growth (S. cerevisiae deletion strains, locus YPR163C, strain tif3, stronger effect = lower value) was 0.0814 (active), the normalized growth (S. cerevisiae deletion strains, locus YPR167C, strain met16, stronger effect = lower value) was 0.986 (inactive) and the normalized growth (S. cerevisiae deletion strains, strain wtn01, stronger effect = lower value) was 0.717 (active). The normalized growth (S. cerevisiae strains, strain wild type, stronger effect = lower value) was 0.698 (active).

Reference: PubChem BioAssay AID1159580 (chemical genetic matrix, 2015)
